Test results taken from PubChem BioAssay AID1850 (Southern Research Specialized Biocontainment Screening …, 2009).
The campaign covered roughly 310,000 compounds. About 1,000 (0.32%) were called active. These entries were drawn from the full list. Potency and affinity values are given separately. Values without a mark were called inactive. No rule for the calls is given here.

test: PhoP regulon inhibitors, Salmonella typhi PhoP promoter GFP reporter, confirmatory (AID 1850); conditions: fluorescence, 4 h, at 50 µM, stronger effect = higher value;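 also: 0% = induced wells with vehicle and 100% = uninduced wells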

Compound	inhibition
CC(=O)c1c(C)[nH]c(C(=O)NCCN2CCC(C)CC2)c1C	-6.42%
CCC(C)Oc1ccc(C(=O)Nc2ccc(CN3CCOCC3)cc2)cc1 (centres undefined)	-2.81%
COc1cccc(C(C)NC(=O)Nc2cc(Cl)ccc2OC)c1 (centres undefined)	2.05%
COc1ccc(C(CC(=O)O)c2ccc3c(c2)OCO3)cc1 (centres undefined)	0.47%
CCOc1ccc(OCC)c(NC(=O)Cn2cccc2)c1	-4.63%
O=C(Nc1cccc(NC(=O)c2ccc(-c3ccc(Br)cc3)o2)c1)c1ccco1	7.16%
Cc1c(C)c2cc(Cl)c(OC(C)C(=O)NCCN3CCOCC3)cc2oc1=O (centres undefined)	14.4%
CCCn1c(COc2ccccc2OC)nc2ccccc21	4.56%
CCn1c(COc2ccccc2C)nc2ccccc21	1.26%
Cn1c(COc2ccccc2O)[n+](C)c2ccccc21	4.42%
CCOC(=O)Cn1c(COc2ccccc2OC)[n+](C)c2ccccc21	1.54%
Clc1cccc(OCCOCCN2CCNCC2)c1Cl	6.19%
Cc1ccc(S(=O)(=O)NCCC(=O)NCCSc2ccc(Br)cc2)cc1	-3.98%
Cc1ccc(CS(=O)(=O)CCC(=O)NCC2CCCO2)cc1 (centres undefined)	-9.31%
Cc1ccc2nc(SCC(=O)N3CCCC3)[nH]c2c1	-0.85%
O=C(NC1CCCC1)c1ccc(Cl)s1	-8.57%
O=C(NNC(=O)c1ccc(Br)s1)NC1CCCCC1	-2.75%
Cc1ccsc1C(=O)C1CCCN(Cc2c(C)nn(C(C)C)c2C)C1 (centres undefined)	-6.7%
COc1ccc(N2CC(O)=C(c3nc(-c4ccc(F)cc4)cs3)C2=N)cc1OC	-0.03%
Nc1cc(=O)n(Cc2ccccc2)c(=O)n1-c1ccc(F)cc1	-13.9%
O=C(OC1CCCCC1)c1cc2ccccc2oc1=O	9.64%
c1ccc(C[C@H]2CN=C(Nc3ccccc3)N2CC2CCC2)cc1	0.99%
CCn1c2nc(SCCN3CCOCC3)nnc2c2cc(C)cc(C)c21	-16.9%

Compound	inhibition
CCCn1c(SCC(=O)N2c3ccccc3Sc3ccccc32)nc2ccccc21	-6.61%
CN(C)CCCn1c(SCC(=O)N2CC(=O)Nc3ccccc32)nc2ccccc2c1=O	0.42%
CCN1CCCC1CNC(=O)c1ccc(N2CCOCC2)c(NS(=O)(=O)c2ccc(OC)cc2)c1 (centres undefined)	2.06%
CCN1CSC(=S)N(Cc2ccccc2)C1	-1.16%
COc1ccc(CN2CN(C(C)C)CSC2=S)cc1	16.3%
NCCCC[C@@H]1NC(=O)c2cc([N+](=O)[O-])cc(I)c2SC[C@@H](C(=O)NCC(N)=O)NC(=O)CNC1=O	-0.813%
CCOc1cc(CNCCCN2CCOCC2)ccc1OCC(=O)Nc1cccc2ccccc12	9.38%
COc1cc(CNCCCN2CCOCC2)ccc1OCC(=O)Nc1cccc(C(F)(F)F)c1	8.04%
CC(C)c1ccccc1NC(=O)C1CN(S(=O)(=O)c2ccccc2)CCN1S(=O)(=O)c1ccccc1 (centres undefined)	-5.27%
O=C(N/C(=C/c1cccnc1)C(=O)N1CCOCC1)c1ccccc1Cl	1.54%
COc1ccc(C)cc1Nc1n[n+](-c2ccccc2)c(-c2ccc(N(C)C)cc2)s1	-6.34%
C[n+]1c(-c2ccccc2)sc2ccccc21	-0.28%
CCCCn1c(SCC(=O)Nc2cc(C)on2)nnc1-c1ccncc1	7.28%
Cc1ccc(C(=O)N/C(=C\c2ccco2)C(=O)N2CCCCC2)cc1	11.1%
CC1=C(C#N)C(c2ccccc2)C2=C(N1)c1ccccc1C2=O (centres undefined)	-2.93%
CC(=O)C1=C(C)NC2=C(C(=O)c3ccccc32)C1c1ccccc1 (centres undefined)	-9.36%
COC(=O)C1=C(C)N(CC2CC2)C(=NCCN2CCOCC2)N[C@H]1c1ccccc1	-21.7%
COc1cc(/C=N/NC(=O)c2ccncc2)ccc1OCC(=O)Nc1ccc(C)c(C)c1	8.17%
Cc1ccc(C(OCC(O)CNC(C)c2ccccc2)c2ccccc2)cc1 (centres undefined)	-20.1%
COc1ccc(C(OCC(O)CNCCc2ccccc2)c2ccc(OC)cc2)cc1 (centres undefined)	-15.4%
COc1ccccc1COCC(O)CNCCc1ccc(C(F)(F)F)cc1 (centres undefined)	5.56%
Cc1ccc(OCC(O)CNCc2ccc(F)cc2)cc1 (centres undefined)	-1.28%
COc1ccc2cc(CN(Cc3cccnc3)Cc3nnnn3Cc3ccccc3)c(=O)[nH]c2c1	-1.66%

Compound	inhibition
CCOC(=O)CSc1c(-c2ccc(Cl)cc2)[nH]c2ccccc12	-5.57%
CC1(C)CC(=O)C=C(Nc2ccc(C(=O)O)c(O)c2)C1	-4.27%
N#C/C(=C\c1cn(CCOc2ccccc2)c2ccccc12)C(=O)NCc1cccs1	-5.68%
COc1ccnc(Oc2ccc(C)cc2)c1C#N	5.63%
Cc1ccc(C)c(SCC(=O)NCC(c2ccco2)N2CCCCC2)c1 (centres undefined)	19.8%
COc1ccc(NS(=O)(=O)c2cccc(C(=O)NNC(=O)c3cncc(Br)c3)c2)cc1	11.8%
COc1ccccc1N1CCN(C(=O)/C=C/c2cccs2)CC1	-0.34%
Cc1cc(NS(=O)(=O)c2ccc(NC(=O)Nc3ccccc3)cc2)no1	-1.36%
Cc1cc(NS(=O)(=O)c2ccc(NC(=O)Nc3cccc(C(F)(F)F)c3)cc2)no1	-2.04%
CCN1c2ccccc2NC2C1C(C(C)=O)C(=O)N2c1ccc(Cl)cc1 (centres undefined)	-5.05%
CCCN1C(=O)c2ccccc2NC1c1cc(OC)c(OC)c(OC)c1 (centres undefined)	4.01%
COc1ccc(-c2[nH]ncc2-c2nc(C)cs2)c(O)c1	-0.79%
Cc1ccc(OCC(O)Cn2c(=N)n(Cc3ccccc3)c3ccccc32)cc1 (centres undefined)	-18.7%
COc1ccc(OCC(O)Cn2c(=N)n(Cc3ccccc3)c3ccccc32)cc1 (centres undefined)	10.7%
Cc1cccc(OCC(O)Cn2c(=N)n(Cc3ccccc3)c3ccccc32)c1 (centres undefined)	-11.7%
N=c1n(Cc2ccccc2)c2ccccc2n1CC(O)COc1ccccc1 (centres undefined)	-2.26%
Cc1ccn2cc(-c3cccc(NS(C)(=O)=O)c3)nc2c1	-0.47%
CN(C)c1cccc(C(=O)OCC(=O)Nc2ccccc2-c2ccccc2)c1	-5.83%
Cc1ccc(OCCNC(=O)CCC(=O)N2CCOCC2)cc1	1.97%
CNCc1c(OCc2ccc(F)cc2)ccc2ccccc12	20.5%
CNCc1c(OCc2ccccc2)ccc2ccccc12	15.5%
Cc1cc(C)c2nc(C)cc(Nc3ccc(C(=O)NCCO)cc3)c2c1	1.42%
COc1ccc2oc(C(=O)OCC(=O)N3CC(C)OC(C)C3)c(C)c2c1 (centres undefined)	1.14%

Compound	inhibition
CCOC(=O)c1ccc(NC2=CC(=O)C(=O)c3ccccc32)cc1	0.12%
O=C1C=C(Nc2cccc3cccnc23)c2ccccc2C1=O	1.58%
O=C1C=C(Nc2ccccc2C(=O)O)c2ccccc2C1=O	8.73%
Cc1ccc(NC2=CC(=O)C(=O)c3ccccc32)cc1	5.69%
CS(=O)(=O)N(CC(=O)N1CCC(C(N)=O)CC1)C1CCCCC1	-1.33%
CCOC(=O)Cc1csc(NC(=O)c2ccc3ncsc3c2)n1	-6%
COc1ccc(-n2nc(C(=O)NCC(=O)NCc3ccccc3OC)c3ccccc3c2=O)cc1	8.47%
c1ccc(N2CCN(c3nc(NCc4ccco4)c4ccccc4n3)CC2)cc1	13.6%
c1ccc(CN2CCN(c3nc(N4CCOCC4)c4ccccc4n3)CC2)cc1	-3.61%
OCCN1CCN(c2nc(NCc3ccco3)c3ccccc3n2)CC1	3.47%
OCCNc1nc(N2CCN(Cc3ccccc3)CC2)nc2ccccc12	1.64%
O=C(NC(=S)N1CCN(c2ccc([N+](=O)[O-])cc2)CC1)c1ccco1	-9.69%
CCC1(c2ccccc2)NC(=O)N(CC(=O)Nc2nnc(C3CC3)s2)C1=O (centres undefined)	-9.36%
COc1ccc(OC)c2[nH]c(=O)c(CCNS(=O)(=O)c3ccc(C)cc3)cc12	7.93%
C#CCOCCOCCOCCNc1nc(N2CCN(C(=O)[C@H](Cc3ccc(O)cc3)n3cc([C@@H](N)C(C)CC)nn3)CC2)nc(N2CCN(C(=O)[C@H](Cc3cc4ccccc4[nH]3)n3cc([C@@H](N)CC(C)C)nn3)CC2)n1 (some centres undefined)	11%
C#CCOCCOCCOCCNc1nc(N2CCN(C(=O)[C@H](CCC(=O)O)n3cc(C(N)Cc4ccc(O)cc4)nn3)CC2)nc(N2CCN(C(=O)[C@H](Cc3cc4ccccc4[nH]3)n3cc(C(N)CC(C)C)nn3)CC2)n1 (some centres undefined)	5.34%
C#CCOCCOCCOCCNc1nc(N2CCN(C(=O)C(Cc3ccc(O)cc3)n3cc(C(N)CC(C)C)nn3)CC2)nc(N2CCN(C(=O)C(Cc3cc4ccccc4[nH]3)n3cc(C(N)C(C)CC)nn3)CC2)n1 (centres undefined)	18.1%
C#CCOCCOCCOCCNc1nc(N2CCN(C(=O)C(CCC(=O)O)n3cc(C(N)CC(C)C)nn3)CC2)nc(N2CCN(C(=O)C(Cc3cc4ccccc4[nH]3)n3cc(C(N)Cc4ccc(O)cc4)nn3)CC2)n1 (centres undefined)	-1.42%
C#CCOCCOCCOCCNc1nc(N2CCN(C(=O)[C@H]([C@@H](C)CC)n3cc([C@@H](N)CC(C)C)nn3)CC2)nc(N2CCN(C(=O)[C@H](Cc3cc4ccccc4[nH]3)n3cc([C@@H](N)Cc4ccc(O)cc4)nn3)CC2)n1	-29.1%
C#CCOCCOCCOCCNc1nc(N2CCN(C(=O)[C@H]([C@@H](C)CC)n3cc([C@@H](N)Cc4ccc(O)cc4)nn3)CC2)nc(N2CCN(C(=O)[C@H](Cc3cc4ccccc4[nH]3)n3cc([C@@H](N)C(C)CC)nn3)CC2)n1 (some centres undefined)	17.7%
